Whole data set: some 16,000 sequences, median “e-score” near -0.044, cut for the highest 2% near 0.38. The sample holds the highest values, similar sequences and a random draw of the others, so the mix is not that of the screen.
Target: T1, GST-NbGlk1(82-244) (Nicotiana benthamiana)
T1 chain: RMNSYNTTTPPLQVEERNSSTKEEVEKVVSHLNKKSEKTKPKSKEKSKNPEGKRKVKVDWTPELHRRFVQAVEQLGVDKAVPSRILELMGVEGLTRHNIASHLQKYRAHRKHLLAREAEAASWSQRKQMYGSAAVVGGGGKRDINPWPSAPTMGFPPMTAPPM
Experiment: protein-binding microarray; NbGlk1 is a Golden2-like transcription factor of Nicotiana benthamiana; high values mean tight binding
Details: protein: recombinant; tags: GST (pTH6838); dsDNA, one strand shown

Sequence	binding signal
AATTTAGA	0.251 ± 0.0537 E-score
CAATCACA	0.205 ± 0.12 E-score
ATGGATAC	0.25 ± 0.0455 E-score
AATATCTA	0.402 ± 0.018 E-score
ATCCACAT	0.256 ± 0.0906 E-score
ATTCCGCA	0.238 ± 0.0649 E-score
CAATCGCG	0.2571 ± 0.00241 E-score
AGGGAAAT	0.334 ± 0.0487 E-score
AAATCCAT	0.422 ± 0.0113 E-score
ACGATTTC	0.411 ± 0.0236 E-score
ATTTTCGA	0.266 ± 0.0802 E-score
AATCAAAG	0.221 ± 0.0254 E-score
AGAGATCG	0.303 ± 0.0386 E-score
AATCCTTC	0.265 ± 0.077 E-score
AGCAAAAT	0.241 ± 0.0294 E-score
ATTACCTG	0.213 ± 0.0963 E-score
AAATTACG	0.317 ± 0.00783 E-score
ATTTCTTG	0.258 ± 0.105 E-score
CAAAATAA	0.205 ± 0.0749 E-score
AGAGAATA	0.243 ± 0.0561 E-score
ACAGATAT	0.415 ± 0.0135 E-score
AATCTGCC	0.34 ± 0.133 E-score
ATTTCCCG	0.3088 ± 0.000826 E-score
AAATCGTA	0.373 ± 0.0227 E-score

Sequence	binding signal
ACTGTGAT	0.208 ± 0.0601 E-score
ATTTGGTG	0.213 ± 0.0582 E-score
AATTTATA	0.264 ± 0.104 E-score
AGATCGGG	0.239 ± 0.0369 E-score
ACGATCGC	0.252 ± 0.0832 E-score
ATATCGCC	0.333 ± 0.0165 E-score
ATATTGAA	0.203 ± 0.00588 E-score
ATCTCATG	0.3181 ± 0.000641 E-score
AATCCGGG	0.368 ± 0.0574 E-score
ATCTTGCC	0.261 ± 0.0186 E-score
ATTCTCAC	0.299 ± 0.0167 E-score
AGAGAGAT	0.241 ± 0.0533 E-score
ATCTTTCA	0.247 ± 0.0983 E-score
AAATCGCA	0.3786 ± 0.00224 E-score
AAATTCGA	0.219 ± 0.058 E-score
ATCTGCTA	0.331 ± 0.0558 E-score
AAGCAATC	0.386 ± 0.0251 E-score
AAGATCCT	0.339 ± 0.00784 E-score
ATTATTAA	0.205 ± 0.0755 E-score
AAATCGCC	0.322 ± 0.0236 E-score
ATATTCGA	0.293 ± 0.0238 E-score
ATTACATG	0.293 ± 0.0579 E-score
ACAAATCA	0.262 ± 0.0406 E-score
ATATCATA	0.307 ± 0.0181 E-score

Sequence	binding signal
AACACGAT	0.237 ± 0.0225 E-score
ATCCCCAA	0.276 ± 0.0488 E-score
AGATTTGG	0.394 ± 0.0453 E-score
AAGAATCA	0.3254 ± 0.00141 E-score
AATATCGG	0.371 ± 0.0225 E-score
ACTGTAAA	0.2014 ± 0.00123 E-score
ATATTTGC	0.338 ± 0.0673 E-score
ATCCTATA	0.326 ± 0.0829 E-score
ATCGTAAC	0.244 ± 0.00995 E-score
ATCTAAGA	0.26 ± 0.0102 E-score
ATCTGCAT	0.31 ± 0.0522 E-score
ATATCAAG	0.298 E-score
AATCCCTA	0.281 ± 0.0127 E-score
ACGTAATA	0.285 ± 0.0122 E-score
CACTGATA	0.208 ± 0.181 E-score
ATCTTCCG	0.316 ± 0.0643 E-score
AAATCGCT	0.295 ± 0.0508 E-score
ATACGCGC	0.223 ± 0.0538 E-score
ATAAATCC	0.244 ± 0.0187 E-score
ACAAGAGA	0.277 ± 0.0453 E-score
ATATATCA	0.276 ± 0.0382 E-score
ATATTACG	0.331 ± 0.0353 E-score
AAGTAATC	0.337 ± 0.0373 E-score
AGATTCTC	0.4901 ± 0.00333 E-score

Sequence	binding signal
AGATCCCT	0.298 ± 0.00953 E-score
ATTCCCTC	0.372 ± 0.0111 E-score
ATTCCTAA	0.236 ± 0.0111 E-score
ATCGGTAA	0.201 ± 0.0464 E-score
AATCCTAC	0.3426 ± 0.00211 E-score
ACGCGAAT	0.244 ± 0.0302 E-score
ATAGAATC	0.397 ± 0.032 E-score
AATCAGTG	0.266 ± 0.0198 E-score
AAATCTCG	0.4626 ± 0.00233 E-score
AGCGCGAT	0.325 ± 0.0563 E-score
ACTGCAAT	0.211 ± 0.0632 E-score
ATTCGGGA	0.286 ± 0.0532 E-score
ATTTGCTC	0.253 ± 0.0795 E-score
AATCCGAC	0.375 ± 0.0477 E-score
AGATCTTA	0.347 ± 0.0143 E-score
CAAATCCA	0.3792 ± 0.00132 E-score
CAATCCAC	0.328 ± 0.0614 E-score
ACAATATC	0.3871 ± 0.00293 E-score
ATATACAG	0.262 ± 0.0848 E-score
AGATCGCG	0.464 ± 0.00467 E-score
AGATTTTC	0.4879 ± 0.00245 E-score
ATCCTCGA	0.224 ± 0.0852 E-score
AATCTTCT	0.41 ± 0.0267 E-score
ATACTCCA	0.208 ± 0.0394 E-score

Sequence	binding signal
AATTCTCT	0.225 ± 0.0473 E-score
CAAATCGG	0.252 ± 0.00458 E-score
AGATTTCC	0.4969 ± 0.000664 E-score
AAATCCTA	0.417 ± 0.00908 E-score
AGAATCCT	0.439 ± 0.00609 E-score
AACGTAAT	0.361 ± 0.0152 E-score
ATCCAGAA	0.288 ± 0.0705 E-score
ATAATATC	0.347 ± 0.0287 E-score
AGATCCAC	0.287 ± 0.0119 E-score
ATCGGCAA	0.216 ± 0.00468 E-score
ATTACACA	0.31 ± 0.0413 E-score
AATCCGAA	0.406 ± 0.0054 E-score
AAAGGAAT	0.27 ± 0.0558 E-score
ATCACGTA	0.257 ± 0.0112 E-score
AATCTTGC	0.3479 ± 0.00119 E-score
AATCTACA	0.401 ± 0.0303 E-score
AAATTATA	0.256 ± 0.00661 E-score
AATCCGCT	0.388 ± 0.0352 E-score
ATATCTTG	0.436 ± 0.0173 E-score
AAATCCTC	0.414 ± 0.051 E-score
AATCTTCG	0.404 ± 0.0151 E-score
AAGTAGAT	0.216 ± 0.0697 E-score
AAAGAAAT	0.26 ± 0.02 E-score
ATCCTAAT	0.248 ± 0.0062 E-score

Sequence	binding signal
ATCCACAA	0.29 ± 0.0043 E-score
ATTCTTGA	0.221 ± 0.0445 E-score
AGGATTTG	0.383 ± 0.0174 E-score
AAAATCAA	0.334 ± 0.0377 E-score
CAGATCCA	0.23 ± 0.064 E-score
AATCGATC	0.26 ± 0.0524 E-score
ATCAGAAA	0.272 ± 0.108 E-score
AATCCAAC	0.348 ± 0.0137 E-score
ATGGAATC	0.385 ± 0.0354 E-score
ATAAGGAT	0.22 ± 0.0746 E-score
ATAATCTC	0.346 ± 0.064 E-score
ATTACTCA	0.208 ± 0.0879 E-score
ATTCGCCA	0.278 ± 0.00941 E-score
AAGGTAAT	0.217 ± 0.0574 E-score
ATATTGAG	0.214 ± 0.00643 E-score
CACATATC	0.207 ± 0.0307 E-score
AATCTGGT	0.443 ± 0.0103 E-score
AAAATTCC	0.201 ± 0.0158 E-score
AATATTTC	0.34 ± 0.0237 E-score
ACACAATA	0.226 ± 0.0401 E-score
ATCGAATC	0.354 ± 0.00608 E-score
AAGATCTA	0.356 ± 0.00732 E-score
ATACGCAT	0.204 ± 0.0532 E-score
ATATAACA	0.214 ± 0.0677 E-score

Sequence	binding signal
AAAATCTG	0.478 ± 0.0028 E-score
AATATATA	0.27 ± 0.0135 E-score
AGATTCCA	0.433 ± 0.0111 E-score
ATCTGATG	0.241 ± 0.0502 E-score
ATCATAGA	0.214 ± 0.00111 E-score
AACGTATA	0.225 ± 0.0359 E-score
AAATCAGG	0.365 ± 0.0118 E-score
ATGCGTAA	0.21 ± 0.0884 E-score
ATATCAAA	0.228 ± 0.00678 E-score
AATCACAA	0.346 ± 0.0519 E-score
AACGTATC	0.322 ± 0.0281 E-score
AGATATGG	0.373 ± 0.0298 E-score
AGGATTAT	0.31 ± 0.0692 E-score
AATCCAAG	0.394 ± 0.00595 E-score
AGGATCTA	0.314 ± 0.04 E-score
ATTACAAC	0.257 ± 0.0217 E-score
ATCTCTAA	0.216 ± 0.0218 E-score
ATATTTCG	0.347 ± 0.00521 E-score
AGAAAATC	0.4794 ± 0.0015 E-score
AATCACGA	0.339 ± 0.0266 E-score
AGAGATTA	0.298 ± 0.025 E-score
ATCTTCTC	0.311 ± 0.013 E-score
AGATCTCC	0.441 ± 0.0151 E-score
AACGAGAT	0.309 ± 0.0377 E-score

Sequence	binding signal
ATATCCCC	0.36 ± 0.0106 E-score
AGATACCG	0.364 ± 0.0644 E-score
AAATCAAC	0.349 ± 0.0103 E-score
ATATTGTC	0.261 ± 0.0163 E-score
ATACAATC	0.274 ± 0.01 E-score
ACGAATCG	0.283 ± 0.0452 E-score
ATCCCGGA	0.308 ± 0.0187 E-score
ATAGAGAA	0.231 ± 0.0678 E-score
CAAAATCC	0.42 ± 0.00492 E-score
AATATTAG	0.209 ± 0.0412 E-score
CACGTATC	0.216 ± 0.0457 E-score
ACGTAATC	0.4759 ± 0.00151 E-score
AAAAATAT	0.3 ± 0.0471 E-score
AAAACTTA	0.223 ± 0.0511 E-score
CAGATTCG	0.438 ± 0.0122 E-score
ATTATCCC	0.261 ± 0.0646 E-score
AGATTACT	0.429 E-score
CAGAGATC	0.312 ± 0.0606 E-score
AAATCGGT	0.325 ± 0.0221 E-score
AATCGAGC	0.207 ± 0.052 E-score
ACTAAATC	0.213 ± 0.00269 E-score
ATCGCGAT	0.4239 ± 0.000981 E-score
AGCGAGAT	0.269 ± 0.0866 E-score
AAGATAAT	0.221 ± 0.0513 E-score

Sequence	binding signal
AAATATGC	0.234 ± 0.0807 E-score
ATGATTTC	0.387 ± 0.0129 E-score
AAATATCG	0.375 ± 0.0121 E-score
CACGATCG	0.23 ± 0.0866 E-score
AACAGAAT	0.301 ± 0.106 E-score
AAATTCGG	0.227 ± 0.0723 E-score
AATCTTCA	0.388 ± 0.01 E-score
AAATACGT	0.267 ± 0.0537 E-score
CAGATCTC	0.423 ± 0.0294 E-score
AATCTCGT	0.436 ± 0.0316 E-score
ATTTCTCC	0.242 ± 0.0333 E-score
ACGATCCT	0.272 ± 0.0244 E-score
AATCCACG	0.406 ± 0.0241 E-score
ATATCCTG	0.373 ± 0.0434 E-score
ATATCGGG	0.343 ± 0.0169 E-score
AGATCGTC	0.3356 ± 0.00264 E-score
CAAATCGC	0.32 ± 0.038 E-score
AAGGAAAT	0.3484 ± 0.000416 E-score
ATATCTAA	0.417 ± 0.0517 E-score
AGGCAGAT	0.213 ± 0.0549 E-score
AACACAAT	0.213 ± 0.0479 E-score
AAAGATCT	0.38 ± 0.023 E-score
AGATTCAT	0.24 ± 0.0201 E-score
AATTGAAA	0.226 ± 0.0522 E-score

Sequence	binding signal
AATATTGA	0.222 ± 0.0953 E-score
ATATCTCA	0.3895 ± 0.00167 E-score
CAAATATC	0.375 ± 0.0172 E-score
ATCTCCAG	0.293 ± 0.0251 E-score
ATCCTGTG	0.205 ± 0.0418 E-score
AAAATCTT	0.447 ± 0.0196 E-score
AATCATGT	0.304 ± 0.0651 E-score
ATTCTGTC	0.335 ± 0.0209 E-score
AGCAAGAT	0.309 ± 0.0213 E-score
AGAGATTC	0.434 ± 0.028 E-score
ATATTCTC	0.402 ± 0.0347 E-score
AAGAAAAT	0.34 ± 0.023 E-score
ATCTAATC	0.331 ± 0.07 E-score
CAATCTGA	0.375 ± 0.0502 E-score
AAGAATCC	0.455 ± 0.016 E-score
AGCAATCC	0.412 ± 0.0143 E-score

— article PMC5836133, “The intracellular immune receptor Rx1 regulates the DNA-binding activity of a Golden2-like transcription factor”
